We go through nine compounds from the supplement of paper PMC11732987, “Enantioselective OTUD7B fragment discovery through chemoproteomics screening and high-throughput optimisation” (Communications Chemistry, 2025).

SMILES strings stand for the structures. Unmarked numbers belong to inactive results.

Common to all, as to assay: log2 ratio of Biotin-Ahx-Ub-VS probe labelling (fragment/DMSO); higher = less target engagement (more negative = stronger competition), active = hit call of the paper (q ≤ 0.05, log2 ratio ≤ -1)
Conditions in all cases: compound concentration: 200 uM; treatment time: 3 h

One assay concerns the target UniProt O00507. Summed up: (§1)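 The table lists average log2 ratios of fragment over vehicle, from an unpaired t-test on global-median-normalised Spectronaut label-free quantities. Proteins with ≥2 unique peptides were used. Samples were HEK293T lysate (495 µg) treated in triplicate with fragment at 200 µM or vehicle for 3 h, then with Biotin-Ahx-Ub-VS (0.5 µM final) for 1 h, with labelled DUBs NeutrAvidin-enriched and run by diaPASEF LC-MS/MS.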

The target of a further assay is UniProt P51784. The method in brief: as §1
The target of a further assay is T1, UniProt Q5T2D3.
T1 sequence (whole entry): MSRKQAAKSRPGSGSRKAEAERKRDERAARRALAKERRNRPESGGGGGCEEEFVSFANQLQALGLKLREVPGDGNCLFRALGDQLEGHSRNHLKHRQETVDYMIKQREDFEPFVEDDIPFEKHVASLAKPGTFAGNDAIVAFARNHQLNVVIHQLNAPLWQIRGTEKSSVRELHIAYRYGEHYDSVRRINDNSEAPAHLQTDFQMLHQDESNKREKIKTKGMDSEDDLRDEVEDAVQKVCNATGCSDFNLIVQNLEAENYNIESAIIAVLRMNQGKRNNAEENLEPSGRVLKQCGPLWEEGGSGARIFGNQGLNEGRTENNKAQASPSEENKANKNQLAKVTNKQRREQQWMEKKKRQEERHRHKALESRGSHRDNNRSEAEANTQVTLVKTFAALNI
The method in brief:
as §1

For a further assay, the target named is T2, UniProt Q8TE49.
T2 sequence (whole entry): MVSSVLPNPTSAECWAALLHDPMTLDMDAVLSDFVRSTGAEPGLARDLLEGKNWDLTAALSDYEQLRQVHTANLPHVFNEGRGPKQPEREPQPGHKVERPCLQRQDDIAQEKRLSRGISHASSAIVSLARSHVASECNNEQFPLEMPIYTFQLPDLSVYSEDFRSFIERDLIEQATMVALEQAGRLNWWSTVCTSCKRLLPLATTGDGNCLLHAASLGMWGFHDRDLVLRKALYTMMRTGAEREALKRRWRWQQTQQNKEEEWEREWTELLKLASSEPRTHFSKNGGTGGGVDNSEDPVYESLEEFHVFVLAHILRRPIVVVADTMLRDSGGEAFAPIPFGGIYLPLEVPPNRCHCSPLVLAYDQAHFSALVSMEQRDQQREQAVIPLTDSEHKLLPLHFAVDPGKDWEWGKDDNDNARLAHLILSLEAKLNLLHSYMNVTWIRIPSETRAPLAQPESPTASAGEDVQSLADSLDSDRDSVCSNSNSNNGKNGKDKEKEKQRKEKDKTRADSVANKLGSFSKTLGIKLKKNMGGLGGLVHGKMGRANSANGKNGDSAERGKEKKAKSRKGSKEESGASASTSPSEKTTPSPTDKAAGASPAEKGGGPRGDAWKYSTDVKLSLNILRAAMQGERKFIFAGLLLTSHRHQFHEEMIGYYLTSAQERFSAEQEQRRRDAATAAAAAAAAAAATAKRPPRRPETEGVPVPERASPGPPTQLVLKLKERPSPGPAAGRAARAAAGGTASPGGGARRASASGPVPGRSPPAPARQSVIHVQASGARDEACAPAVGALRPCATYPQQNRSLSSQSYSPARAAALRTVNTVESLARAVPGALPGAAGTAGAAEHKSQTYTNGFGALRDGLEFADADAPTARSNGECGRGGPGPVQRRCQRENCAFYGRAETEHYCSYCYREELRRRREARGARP
Summed up:
as §1

In a further assay the target is T3, UniProt Q9P2H5.
T3 sequence (whole entry): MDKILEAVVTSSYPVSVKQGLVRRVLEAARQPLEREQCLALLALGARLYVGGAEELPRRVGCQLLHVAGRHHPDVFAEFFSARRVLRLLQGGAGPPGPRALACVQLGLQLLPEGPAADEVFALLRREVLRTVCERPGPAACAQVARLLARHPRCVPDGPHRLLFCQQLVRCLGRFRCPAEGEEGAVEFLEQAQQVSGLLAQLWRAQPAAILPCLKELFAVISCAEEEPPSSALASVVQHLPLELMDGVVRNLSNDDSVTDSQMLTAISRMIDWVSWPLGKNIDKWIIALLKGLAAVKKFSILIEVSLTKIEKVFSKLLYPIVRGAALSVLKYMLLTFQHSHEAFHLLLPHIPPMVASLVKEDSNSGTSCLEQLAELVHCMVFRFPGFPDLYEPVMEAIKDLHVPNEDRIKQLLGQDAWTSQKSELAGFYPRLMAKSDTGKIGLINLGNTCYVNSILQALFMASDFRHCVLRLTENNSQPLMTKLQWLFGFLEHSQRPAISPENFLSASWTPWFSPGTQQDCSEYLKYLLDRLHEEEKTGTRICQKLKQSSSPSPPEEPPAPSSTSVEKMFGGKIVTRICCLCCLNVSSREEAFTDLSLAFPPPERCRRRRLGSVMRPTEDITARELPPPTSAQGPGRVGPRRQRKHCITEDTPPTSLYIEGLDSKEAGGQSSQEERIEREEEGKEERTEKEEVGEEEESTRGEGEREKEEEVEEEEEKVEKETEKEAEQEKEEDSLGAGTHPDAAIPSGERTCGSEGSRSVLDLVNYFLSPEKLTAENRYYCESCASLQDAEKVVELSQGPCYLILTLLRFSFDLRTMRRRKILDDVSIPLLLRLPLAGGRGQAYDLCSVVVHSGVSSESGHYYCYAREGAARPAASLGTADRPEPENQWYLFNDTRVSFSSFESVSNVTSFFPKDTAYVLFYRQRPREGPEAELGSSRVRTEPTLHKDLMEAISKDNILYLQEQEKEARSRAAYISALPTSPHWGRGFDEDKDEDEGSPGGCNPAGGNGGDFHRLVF
The method in brief: as §1

A further assay has as its target T4, UniProt Q9UGI0.
T4 sequence (whole entry): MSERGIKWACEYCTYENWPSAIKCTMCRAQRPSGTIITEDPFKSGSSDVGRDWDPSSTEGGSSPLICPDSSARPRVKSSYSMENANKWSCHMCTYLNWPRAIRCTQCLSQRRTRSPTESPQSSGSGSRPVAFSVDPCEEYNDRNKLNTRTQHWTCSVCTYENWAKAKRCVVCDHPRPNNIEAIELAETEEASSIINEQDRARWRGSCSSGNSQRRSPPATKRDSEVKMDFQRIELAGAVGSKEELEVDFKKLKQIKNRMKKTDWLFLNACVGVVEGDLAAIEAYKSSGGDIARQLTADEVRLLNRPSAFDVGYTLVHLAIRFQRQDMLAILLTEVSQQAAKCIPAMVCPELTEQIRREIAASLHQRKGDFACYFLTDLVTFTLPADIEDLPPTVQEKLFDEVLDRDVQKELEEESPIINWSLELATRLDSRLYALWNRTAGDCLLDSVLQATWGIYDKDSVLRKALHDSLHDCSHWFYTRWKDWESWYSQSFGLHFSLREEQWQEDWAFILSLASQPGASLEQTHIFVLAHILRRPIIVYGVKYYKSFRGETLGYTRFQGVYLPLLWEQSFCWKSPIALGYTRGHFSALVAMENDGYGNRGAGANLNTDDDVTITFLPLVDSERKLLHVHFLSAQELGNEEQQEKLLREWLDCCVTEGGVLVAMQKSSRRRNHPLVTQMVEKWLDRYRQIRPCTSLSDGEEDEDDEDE
Summed up: as §1

In the next assay the target is T5, YOD1 (UniProt Q5VVQ6).
T5 sequence (whole entry): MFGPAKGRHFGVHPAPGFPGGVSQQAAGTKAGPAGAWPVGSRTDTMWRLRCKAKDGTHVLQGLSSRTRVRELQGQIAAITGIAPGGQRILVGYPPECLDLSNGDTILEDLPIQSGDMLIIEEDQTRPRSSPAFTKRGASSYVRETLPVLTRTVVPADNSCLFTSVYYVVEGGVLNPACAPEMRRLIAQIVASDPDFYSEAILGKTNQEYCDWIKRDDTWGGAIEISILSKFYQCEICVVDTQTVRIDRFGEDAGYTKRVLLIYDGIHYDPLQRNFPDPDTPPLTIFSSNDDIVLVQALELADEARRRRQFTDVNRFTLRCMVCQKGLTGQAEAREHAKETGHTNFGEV
Summed up:
as §1

Sequence of UniProt P51784 (P51784 whole entry): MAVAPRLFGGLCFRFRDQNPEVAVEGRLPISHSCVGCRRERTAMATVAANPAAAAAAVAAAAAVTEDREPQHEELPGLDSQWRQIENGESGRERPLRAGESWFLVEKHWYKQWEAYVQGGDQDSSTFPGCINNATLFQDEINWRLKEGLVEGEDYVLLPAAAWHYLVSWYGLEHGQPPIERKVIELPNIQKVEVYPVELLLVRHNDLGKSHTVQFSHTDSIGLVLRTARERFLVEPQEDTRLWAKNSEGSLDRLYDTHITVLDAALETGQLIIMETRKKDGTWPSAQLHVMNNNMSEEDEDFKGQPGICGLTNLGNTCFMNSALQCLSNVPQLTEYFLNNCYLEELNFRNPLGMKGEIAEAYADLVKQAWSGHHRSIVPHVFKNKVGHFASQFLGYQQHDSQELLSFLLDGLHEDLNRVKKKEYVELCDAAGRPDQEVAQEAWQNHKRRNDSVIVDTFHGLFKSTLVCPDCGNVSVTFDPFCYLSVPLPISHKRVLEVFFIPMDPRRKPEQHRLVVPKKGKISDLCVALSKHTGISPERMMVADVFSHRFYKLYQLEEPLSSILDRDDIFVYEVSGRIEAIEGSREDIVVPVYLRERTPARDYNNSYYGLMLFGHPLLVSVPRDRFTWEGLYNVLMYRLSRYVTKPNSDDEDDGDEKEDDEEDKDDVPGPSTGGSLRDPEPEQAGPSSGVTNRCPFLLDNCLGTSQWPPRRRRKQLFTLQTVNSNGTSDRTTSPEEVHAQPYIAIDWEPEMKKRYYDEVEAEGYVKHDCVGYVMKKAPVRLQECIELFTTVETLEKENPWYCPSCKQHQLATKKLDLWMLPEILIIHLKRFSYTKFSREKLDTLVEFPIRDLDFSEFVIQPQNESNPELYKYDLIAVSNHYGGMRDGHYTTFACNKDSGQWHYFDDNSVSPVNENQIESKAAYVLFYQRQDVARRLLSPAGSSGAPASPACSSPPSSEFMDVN
Sequence of UniProt O00507 (O00507 whole entry, the tested form may be a part): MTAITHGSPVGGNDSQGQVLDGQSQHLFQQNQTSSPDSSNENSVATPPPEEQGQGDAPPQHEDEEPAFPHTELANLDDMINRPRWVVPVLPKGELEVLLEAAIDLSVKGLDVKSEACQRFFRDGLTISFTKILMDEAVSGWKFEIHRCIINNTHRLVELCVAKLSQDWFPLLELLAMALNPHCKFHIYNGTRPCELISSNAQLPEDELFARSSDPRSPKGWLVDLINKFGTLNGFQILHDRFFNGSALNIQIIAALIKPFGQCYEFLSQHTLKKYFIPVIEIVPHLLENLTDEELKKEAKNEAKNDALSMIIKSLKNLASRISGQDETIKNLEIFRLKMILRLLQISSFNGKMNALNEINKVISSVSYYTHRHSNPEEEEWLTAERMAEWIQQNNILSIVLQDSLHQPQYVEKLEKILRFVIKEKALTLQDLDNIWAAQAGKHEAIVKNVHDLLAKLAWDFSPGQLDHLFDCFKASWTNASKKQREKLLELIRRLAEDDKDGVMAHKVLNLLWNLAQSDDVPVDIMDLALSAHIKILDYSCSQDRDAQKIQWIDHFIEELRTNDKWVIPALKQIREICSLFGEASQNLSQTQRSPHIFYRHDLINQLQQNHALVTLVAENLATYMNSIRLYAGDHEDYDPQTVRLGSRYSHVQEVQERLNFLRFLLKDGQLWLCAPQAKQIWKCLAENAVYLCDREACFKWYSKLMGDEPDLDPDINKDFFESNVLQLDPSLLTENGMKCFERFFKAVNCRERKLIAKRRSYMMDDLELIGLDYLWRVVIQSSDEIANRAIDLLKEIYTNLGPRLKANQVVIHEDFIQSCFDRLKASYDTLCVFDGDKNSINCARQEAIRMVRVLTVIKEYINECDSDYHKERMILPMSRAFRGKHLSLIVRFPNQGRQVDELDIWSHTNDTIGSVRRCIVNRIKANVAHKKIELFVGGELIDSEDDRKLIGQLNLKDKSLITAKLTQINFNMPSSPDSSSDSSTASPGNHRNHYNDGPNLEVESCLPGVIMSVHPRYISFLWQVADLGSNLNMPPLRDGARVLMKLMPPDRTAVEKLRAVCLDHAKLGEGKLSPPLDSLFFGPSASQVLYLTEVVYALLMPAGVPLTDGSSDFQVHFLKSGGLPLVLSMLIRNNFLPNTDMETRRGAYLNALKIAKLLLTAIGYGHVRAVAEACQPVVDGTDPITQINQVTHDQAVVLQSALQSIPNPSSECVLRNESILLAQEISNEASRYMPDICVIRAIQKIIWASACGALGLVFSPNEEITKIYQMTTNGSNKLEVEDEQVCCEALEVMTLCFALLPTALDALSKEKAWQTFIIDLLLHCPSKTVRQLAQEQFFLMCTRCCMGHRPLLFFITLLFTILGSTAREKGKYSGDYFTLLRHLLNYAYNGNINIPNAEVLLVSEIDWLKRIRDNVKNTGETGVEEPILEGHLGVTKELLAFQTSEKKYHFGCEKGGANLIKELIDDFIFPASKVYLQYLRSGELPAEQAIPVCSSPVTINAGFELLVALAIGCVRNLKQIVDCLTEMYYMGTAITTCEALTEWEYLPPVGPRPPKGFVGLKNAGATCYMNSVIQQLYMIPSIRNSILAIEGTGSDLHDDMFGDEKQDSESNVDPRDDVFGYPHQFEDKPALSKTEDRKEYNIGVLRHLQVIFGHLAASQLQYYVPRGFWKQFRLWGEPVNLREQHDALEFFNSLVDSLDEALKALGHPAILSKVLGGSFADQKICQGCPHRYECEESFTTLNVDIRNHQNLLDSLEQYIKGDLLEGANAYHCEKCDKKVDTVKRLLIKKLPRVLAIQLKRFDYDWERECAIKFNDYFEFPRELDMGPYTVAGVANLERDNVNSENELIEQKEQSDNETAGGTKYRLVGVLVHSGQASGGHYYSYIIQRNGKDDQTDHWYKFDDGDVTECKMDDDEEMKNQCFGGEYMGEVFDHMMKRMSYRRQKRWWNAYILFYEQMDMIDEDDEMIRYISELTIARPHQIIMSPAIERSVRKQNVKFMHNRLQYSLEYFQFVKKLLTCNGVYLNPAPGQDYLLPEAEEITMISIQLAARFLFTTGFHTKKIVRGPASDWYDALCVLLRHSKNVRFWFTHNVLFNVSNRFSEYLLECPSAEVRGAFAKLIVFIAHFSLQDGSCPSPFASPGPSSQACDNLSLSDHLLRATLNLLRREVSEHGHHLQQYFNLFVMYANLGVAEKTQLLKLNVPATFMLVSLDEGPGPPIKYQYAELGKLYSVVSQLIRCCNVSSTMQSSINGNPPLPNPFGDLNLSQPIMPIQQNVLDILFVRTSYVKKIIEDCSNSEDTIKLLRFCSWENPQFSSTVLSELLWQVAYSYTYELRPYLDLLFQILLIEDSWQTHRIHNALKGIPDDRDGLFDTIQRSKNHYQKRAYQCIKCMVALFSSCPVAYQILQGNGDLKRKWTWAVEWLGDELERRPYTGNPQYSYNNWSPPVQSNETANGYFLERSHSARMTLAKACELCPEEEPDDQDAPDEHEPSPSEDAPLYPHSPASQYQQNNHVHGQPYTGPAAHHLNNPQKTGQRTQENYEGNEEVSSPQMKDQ

For the compound `O=C(CCl)NC1CCC(C(F)(F)F)CC1` (stereo not drawn), the “log2 ratio of Biotin-Ahx-Ub-VS probe labelling” value (“log2 ratio” below) with UniProt O00507 is -0.728; with UniProt P51784, 0.104; in the assay with UniProt Q5T2D3, -0.211; with UniProt Q8TE49, -0.706; with UniProt Q9P2H5 it was 0.159; with UniProt Q9UGI0 it was -0.54. The “log2 ratio” value with YOD1 was -0.348.
As to `Cc1cccc(NC(=O)[C@@H]2CCCN2C(=O)CCl)n1`, the “log2 ratio” value is -0.299 in the assay with UniProt O00507; -0.00908 with UniProt P51784; -0.366 in the assay with UniProt Q5T2D3; -0.721 in the assay with UniProt Q8TE49; -0.312 in the assay with UniProt Q9P2H5; -0.3 in the assay with UniProt Q9UGI0. In addition, the “log2 ratio” value with YOD1 was -0.432.
As to `CC1CCc2onc(CNC(=O)CCl)c2C1` (stereo not drawn), the “log2 ratio” value in the assay with UniProt O00507 is 0.195; in the assay with UniProt P51784, 0.152; in the assay with UniProt Q5T2D3 it was -0.305; with UniProt Q8TE49 it was -0.691; in the assay with UniProt Q9P2H5, -0.252; with UniProt Q9UGI0, -0.538. In addition, the “log2 ratio” value with YOD1 is 0.146.
As to `COc1ccc(CN(C)C(=O)CCl)cc1`, the “log2 ratio” value with UniProt O00507 is -0.339; with UniProt P51784 it was 0.00264; with UniProt Q5T2D3, -0.273; with UniProt Q8TE49, -0.895; with UniProt Q9P2H5, 0.0343; with UniProt Q9UGI0 it was -0.846. Besides, in the assay with YOD1, the “log2 ratio” value is -0.295.
`CCCn1nccc1NC(=O)CCl`: the “log2 ratio” value in the assay with UniProt O00507 is -0.381; with UniProt P51784, -0.0768; in the assay with UniProt Q5T2D3, -0.0284; in the assay with UniProt Q8TE49, -1.02 (active); with UniProt Q9P2H5, -0.452; with UniProt Q9UGI0 it was -0.251. Also, the “log2 ratio” value with YOD1 was -0.159.
For the compound `O=C(CCl)NC1CCC2(CC1)OCCO2`, the “log2 ratio” value is -0.379 with UniProt O00507; -0.104 with UniProt P51784; -0.473 with UniProt Q5T2D3; -0.565 with UniProt Q8TE49; -0.399 in the assay with UniProt Q9P2H5; -0.544 with UniProt Q9UGI0. Further, in the assay with YOD1, the “log2 ratio” value is -0.297.
With `CC(NC(=O)CCl)c1ccc2[nH]ncc2c1` (stereo not drawn), the “log2 ratio” value is -0.939 with UniProt O00507; -0.173 with UniProt P51784; -0.26 with UniProt Q5T2D3; -1.1 (active) with UniProt Q8TE49; -0.0706 with UniProt Q9P2H5; -0.756 with UniProt Q9UGI0. In the assay with YOD1, the “log2 ratio” value was -0.629.
For the compound `CN(CCC(O)c1ccc(Br)cc1)C(=O)CCl` (stereo not drawn), the “log2 ratio” value in the assay with UniProt O00507 is -0.198; with UniProt P51784, -0.124; with UniProt Q5T2D3, -0.111; in the assay with UniProt Q8TE49, -1.29 (active); in the assay with UniProt Q9P2H5, -0.328; with UniProt Q9UGI0, -0.555. In addition, in the assay with YOD1, the “log2 ratio” value was 0.00847.
Regarding `O=C(CCl)NC1CCN(C(=O)C2CCCCC2)CC1`, the “log2 ratio” value is -0.257 in the assay with UniProt O00507; 0.122 with UniProt P51784; 0.0478 with UniProt Q5T2D3; -0.283 in the assay with UniProt Q8TE49; 0.125 in the assay with UniProt Q9P2H5; -0.0541 with UniProt Q9UGI0. Further, in the assay with YOD1, the “log2 ratio” value was -0.0714.
